Assay outcomes from PubChem.
GPR32 ag – GPR32 (DRV1) agonism, beta-arrestin recruitment; CHO-K1 GPR32 beta-arrestin PathHunter luminescence, 90 min; zero percent set by DMSO-only wells; 48,000 tested, 2.5% active; activation, % at 76.9 µM; AID 1346428; O75388;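 active means activation of at least 60% and not above a set upper limit, about 1 call in 100 departs from these limits; inconclusive means activation of 40% to 60%, or above that upper limit; inactive means activation under 40%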; further: 0% is about no effect
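Agonism was scored as beta-arrestin recruitment to ProLink-fused GPR32 in stably transfected CHO-K1 cells, giving a chemiluminescent beta-Gal signal; compounds were incubated 90 min at 37 °C.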
FH mod – Identification of activators of human fumarate hydratase by quantitative high-throughput screening. Potency, µM (top dose mostly 79.9 µM), for inactives: at the top dose activity change, negative = inhibition, hits mostly inhibitors. 54,000 tested, 0.22% active. FH coupled MDH/diaphorase resazurin fluorescence, 15 min. AID 1347055, 2019. Fumarate hydratase, mitochondrial (Homo sapiens), P07954; further: potency means the concentration at half of the fitted maximal effect; on the % scale 0 is the no-effect control and ±100 the full control effect; the screen sought activators but most active calls are inhibition curves; nearly all actives have a fitted effect of over 45% in size
Target sequence (P07954 whole entry, looked up): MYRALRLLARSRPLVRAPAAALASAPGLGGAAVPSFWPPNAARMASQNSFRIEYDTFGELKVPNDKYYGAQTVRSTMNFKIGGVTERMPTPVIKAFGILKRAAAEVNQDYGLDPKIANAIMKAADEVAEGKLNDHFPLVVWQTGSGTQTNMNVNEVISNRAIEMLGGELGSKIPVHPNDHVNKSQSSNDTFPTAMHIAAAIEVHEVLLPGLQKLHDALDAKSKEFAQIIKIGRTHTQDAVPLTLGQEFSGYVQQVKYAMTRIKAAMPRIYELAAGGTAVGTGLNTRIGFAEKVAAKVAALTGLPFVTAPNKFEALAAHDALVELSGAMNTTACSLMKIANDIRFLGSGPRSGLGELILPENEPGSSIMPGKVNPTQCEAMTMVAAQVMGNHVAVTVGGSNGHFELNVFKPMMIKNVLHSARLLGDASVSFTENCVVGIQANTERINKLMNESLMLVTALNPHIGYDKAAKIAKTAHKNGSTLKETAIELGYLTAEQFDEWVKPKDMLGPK
NTMT1 inh – NTMT1 methyltransferase inhibition | Q9BV86 | Potency, µM (series often up to 114 µM), for the others: at the highest dose activity change, negative = inhibition, actives largely listed as inhibitors | 59,000 tested, 2.5% active | NTMT1 MTase-Glo SAH luminescence, purified enzyme;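 further: potency means the concentration at half of the fitted maximal effect; plate controls were DMSO vehicle for no effect and no enzyme for full effect; nearly all actives have a fitted effect of over 65% in size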
OvCa metastasis – ovarian cancer metastasis inhibition, 3D TME model | Potency, µM (top dose mostly 45.8 µM), without a hit: at the highest dose activity change, negative = inhibition, most hits filed as inhibitors | SKOV3ip1-GFP adhesion/invasion on 3D omental model, fluorescence | 46,000 tested, 0.1% active;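 further: potency means the concentration at half of the fitted maximal effect; plate controls were DMSO wells for no effect and tomatine positive control wells for full effect; nearly all actives have a fitted effect of over 65% in size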
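Adhesion/invasion was scored as fixed GFP-labeled SKOV3ip1 cell counts (488/509 nm), normalized to DMSO and tomatine controls. Cancer cells in serum-free medium, with four compound doses (0.36-46 umol/L), sat 2 hr at RT then 16 hr at 37 C on a 48 hr fibroblast/mesothelial/ECM culture.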
Active calls of the source: *; i = inactive; ? = inconclusive; . = not tested or not shown; ! = a repeat was not active; [ ] = remark or other dose. An excerpt weighted towards active compounds, which were near 3.9% of everything screened. Unless noted, the call rests on the fitted dose curve; in most records, active means well fitted curve in the direction sought with a large enough effect; inconclusive means small, poorly fitted or top-dose-only effect, or another doubt; inactive means no such curve, though single readings can be large; an effect the other way counts as inactive or inconclusive.

SMILES	GPR32 ag	FH mod	NTMT1 inh	OvCa metastasis
COc1cccc(CNCCSc2nnnn2C)c1OCc1ccc(Cl)cc1	116*	-19%	?	i
COc1ccc(-n2c(SCC(=O)N3CCc4ccccc43)nc3c([nH]c4ccccc43)c2=O)cc1	110*	2%	0%	i
CCCc1c(OCCCCc2nn[nH]n2)ccc(C(C)=O)c1O	87*	-5%[53.3 µM]	20%[57.5 µM]	.
Cc1ccc(C)c(Cn2c(=O)n(CCCCC(=O)NCc3ccc4c(c3)OCO4)c(=O)c3ccccc32)c1	-28	3%	89µM*	i
Cc1noc(C)c1S(=O)(=O)N1CCC(C(=O)N2CCN(c3cccc(C(F)(F)F)c3)CC2)CC1	16	-16%	0%	i
O=C(CN1C(=O)C2(SCC(=O)N2c2ccccc2)c2ccccc21)NCc1ccccc1 (configuration not stated)	-2	-10%	89µM*	1%
CCN1CCC(N(Cc2ccc3c(c2)OCO3)C(=O)Nc2cc(F)ccc2F)CC1	-7	5%	1%	1%
COc1ccc(CNC(=O)c2ccc(CS(=O)(=O)c3ccc(OC)cc3)o2)cc1	-10	-10%	-3%	i
COc1ccccc1C(=O)NCCc1csc(-c2ccc(C(F)(F)F)cc2)n1	12	?	-2%	4%
N#CC(=C(O)c1ccc(Cl)cc1Cl)c1nc2cc(Cl)ccc2c(=O)[nH]1	.	-14%[53.3 µM]	?	-7%
CC1(C)CC[C@]2(C(=O)O)CC[C@]3(C)C(=CCC4[C@@]5(C)CCC(O[C@@H]6OC[C@H](O)[C@H](O)[C@H]6O[C@@H]6O[C@H](CO)[C@@H](O)[C@H](O)[C@H]6O)[C@@](C)(CO)C5CC[C@]43C)[C@@H]2C1 (some centres not stated)	.	5%[20.6 µM]	4%[12.6 µM]	.
CS(=O)(=O)c1ccc(C(=O)OC(C(=O)NC2C3CC4CC(C3)CC2C4)c2ccccc2)cc1[N+](=O)[O-] (configuration not stated)	.	.	4%	.
CC(=O)CC(=O)Nc1ccc(Cl)c(C(F)(F)F)c1	.	2%	12%[57.5 µM]	.
CCCCCn1c(=O)[nH]c2cc(C(=O)N3CCN(c4ccccc4)CC3)ccc2c1=O	27	-1%	?	i
Cc1cc(Nc2ncnc3ccc(-c4ccc(CNCCS(C)(=O)=O)o4)cc23)ccc1Oc1ccn2ncnc2c1	.	-3%	22µM*!	13%
O=C(CSc1ncc(S(=O)(=O)c2ccc(Cl)cc2)c(=O)[nH]1)Nc1cccc(C(F)(F)F)c1	113*	-27%	?	-6%
CC(=O)Nc1ccc(-c2c(NC(C)=O)sc3c2CCNC3)cn1	.	.	-5%	.
COc1cccc(-c2nn3c(=O)cc(CN4CCN(C(=O)/C=C/c5ccccc5)CC4)nc3s2)c1	46	7%	8%	i
COc1ccc(S(=O)(=O)Cc2ccc(C(=O)NC3CCCCC3)o2)cc1	89*	-7%	?	2%
Cc1ccc(NC(=O)Nc2cccc(C)n2)cc1	65*	-1%	-3%	?
CN(C(=O)c1c[nH]c2ccc(S(=O)(=O)Nc3cccc(C(F)(F)F)c3)cc2c1=O)C1CCCCC1	-13	12%	8%	i
O=C(Cn1c(=O)oc2cc(S(=O)(=O)N3CCCC3)ccc21)NCc1ccc(Cl)cc1	?	4%	?	i
Cc1cc(O)c2ccccc2c1O	81*	?	?	.
OC1(c2ccc(Cl)c(C(F)(F)F)c2)CCN(CCCC(c2ccc(F)cc2)c2ccc(F)cc2)CC1	64*	-22%	3%[57.5 µM]	.
CCCCCCCCCCCCCC[N+](C)(C)C	22	-7%[53.3 µM]	?	.
SMILES	GPR32 ag	FH mod	NTMT1 inh	OvCa metastasis
COc1cc(C(C)=O)ccc1OCCCN1CCC(c2noc3cc(F)ccc23)CC1	71*	4%[53.3 µM]	?	11%
CCOc1cc(N2CCC(O)CC2)ccc1Nc1ncc2c(n1)N(C)c1ccccc1C(=O)N2C	.	-5%	?	4%
COc1cccc(-c2noc(COc3ccc(C(C)(C)C)cc3)n2)c1	-6	-11%	8%	3%
Cc1nc(Nc2ncc(C(=O)Nc3c(C)cccc3Cl)s2)cc(N2CCN(CCO)CC2)n1	28	-2%	22µM*!	?
Nc1ncnc2c1c(I)cn2C1OC(CO)C(O)C1O (configuration not stated)	.	8%	1.4µM*	.
Nc1ccc(C(=O)O)cc1	15	-4%[53.3 µM]	1%[57.5 µM]	.
CCOC(=O)c1ccc(NC(=O)c2cc3cc(C)ccc3n2C)cc1	72*	-3%	0%	2%
O=C(Nc1cc(Cl)cc(Cl)c1)c1ccc(F)c(S(=O)(=O)NC2CCCCC2)c1	69*	-21%	9%	-8%
CN1CCC(c2c(O)cc(O)c3c(=O)cc(-c4ccccc4Cl)oc23)C1CO (configuration not stated)	.	13%	50µM*	.
CCCOc1ccc(C(=O)N2CCC(c3nc4ccccc4s3)CC2)cc1	0	3%	?	11%
CCN(CCCNC(=O)c1cc2c(=O)[nH]c3ccc(C)cc3c2s1)Cc1ccccc1	-17	?	50µM*	?
CCn1c(=O)cc(OCC(=O)NCc2ccccc2Cl)c2ccccc21	71*	2%	-9%	-4%
COc1ccc(N2CCN(C(=O)CCNS(=O)(=O)c3ccc4c(c3)CCN4C(=O)C3CC3)CC2)cc1	20	-5%	2%	-6%
CCOc1ccc(/C=C/C(=O)Nc2sc3c(c2C(=O)OC)C(C(=O)OC)CC3)cc1 (configuration not stated)	-6	1%	10µM*	3%
O=C(O)CN(CCOCCOCCN(CC(=O)O)CC(=O)O)CC(=O)O	1	-2%[53.3 µM]	1%[0.501 µM]	.
CCOc1ccc2nc(C)cc(Nc3ccccc3OCC)c2c1	90*	-7%	-7%	4%
Cc1onc(-c2c(Cl)cccc2Cl)c1CC(=O)NCc1ccc(OCC(F)(F)F)nc1	.	-9%	7%[57.5 µM]	.
COc1ccc(C(=O)Nc2noc3ccccc23)cc1	-15	-6%	11µM*	-2%
Cc1ccc(OCCn2c(CCNC(=O)c3ccccc3C)nc3ccccc32)cc1	.	.	8%	.
CCOC(=O)c1c(NC(=O)/C=C/c2ccc(Cl)cc2)sc2c1CCC(C)C2 (configuration not stated)	79*	9%	?	i
OC[C@H]1O[C@@H](O[C@H]2[C@H](OCCc3ccccc3)O[C@H](CO)[C@@H](O)[C@@H]2O)[C@H](O)[C@@H](O)[C@@H]1O	.	-5%[53.3 µM]	4%[29.8 µM]	.
Cc1ccc(CN2C(=O)C(O)(c3c[nH]c4ccccc34)c3cc(Cl)ccc32)cc1 (configuration not stated)	87*	?	1%	?
COc1ccc(CCNc2ncnc3c2cnn3-c2cccc(Cl)c2)cc1	114*	-1%	-7%	-1%
CC(=O)Nc1ncc(S(=O)(=O)N2CCOCC2)s1	.	.	-1%	.
COc1cc(C2Nc3ccccc3-c3nnc(SCc4ccc(Cl)cc4)nc3O2)ccc1OCC(=O)O (configuration not stated)	?	-6%	18%	6%
